# Bioassay records (PubChem BioAssay)
# TEAD-YAP inh: TEAD-YAP interaction inhibition; inhibition, % at 9.12 µM; AID 1259422; HEK-TIYL cells, TEAD-Gal4/YAP UAS-luciferase luminescence; 1.4% of 640,000 active; in the data active = inhibition above about 32%;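 also: 0% = median of test compound wells and 100% = reference inhibitor wells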
# MITF inh: human MITF inhibition, primary screen | AlphaScreen MITF homodimerization, bead proximity signal | AID 1259374 | 0.91% of 650,000 active | inhibition, % at 2.6 µM | O75030; in the data active = inhibition above about 50%;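 also: 0% = vehicle wells with protein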
# GPR151 ag: activators of human GPR151. AID 1508602. activation, % at 11.2 µM. PathHunter beta-arrestin GPR151 cells, luminescence. 1% of 650,000 active; in the data active = activation above about 4.9%;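 also: 0% = median of compound wells and 100% = cells with positive control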
# FBW7 activator: activators of human E3 ligase FBW7. normalized activity (activation), % at 26.1 µM. 0.13% of 650,000 active. AlphaScreen FBW7–phospho-cyclin E peptide binding, activator screen. Q969H0. AID 1259310; in the data active = normalized activity above about 1.9%;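 also: purified mutant Fbw7 with reduced substrate affinity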
# Target sequence (Q969H0 whole entry, looked up): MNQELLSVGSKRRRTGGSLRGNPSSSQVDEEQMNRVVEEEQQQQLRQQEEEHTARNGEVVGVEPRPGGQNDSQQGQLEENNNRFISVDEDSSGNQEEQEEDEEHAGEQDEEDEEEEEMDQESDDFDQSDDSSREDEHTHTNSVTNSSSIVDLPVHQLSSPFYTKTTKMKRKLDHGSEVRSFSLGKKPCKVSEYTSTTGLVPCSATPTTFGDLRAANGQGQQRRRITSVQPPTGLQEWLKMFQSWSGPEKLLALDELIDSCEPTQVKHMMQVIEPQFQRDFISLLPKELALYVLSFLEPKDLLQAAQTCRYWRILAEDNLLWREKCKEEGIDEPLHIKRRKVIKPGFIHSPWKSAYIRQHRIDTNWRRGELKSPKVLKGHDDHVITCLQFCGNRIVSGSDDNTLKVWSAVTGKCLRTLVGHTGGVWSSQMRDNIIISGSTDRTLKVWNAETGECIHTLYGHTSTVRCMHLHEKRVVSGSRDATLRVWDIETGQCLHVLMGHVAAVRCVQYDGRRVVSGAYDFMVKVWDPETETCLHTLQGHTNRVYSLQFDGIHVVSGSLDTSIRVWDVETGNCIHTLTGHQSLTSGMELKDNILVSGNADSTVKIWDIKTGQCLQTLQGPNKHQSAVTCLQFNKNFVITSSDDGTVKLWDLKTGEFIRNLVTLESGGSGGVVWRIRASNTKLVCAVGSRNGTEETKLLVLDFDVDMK
# GPR151 confirm: human GPR151 activation, confirmation screen; shares compounds with GPR151 ag; GPR151 PathHunter beta-arrestin cells, luminescence, 90 min; % of EA-reagent control over plate median; activation, % at 11.2 µM; 6,700 tested, under 10 active; AID 1508609;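 active = mean percent activation across replicates above the confirmation screen cutoff of 4.91%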
# GPR119 counter: counter-screen for GPR151 activators: effect on human GPR119 | 0.3% of 6,700 active | AID 1508611 | shares compounds with GPR151 ag | GPR119 PathHunter beta-arrestin cells, luminescence, 90 min; 0 = compound-well median, 100 = enzyme-acceptor control | activation, % at 11.2 µM;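 active = mean percent activation in the counterscreen above 29.09%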;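 also: counterscreen on off-target GPR119 to flag nonselective hits from the GPR151 activator screen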
# An asterisk follows results filed as active; nt = not tested or not shown. Only some compounds are listed: those with a hit (about 3.5% of all), similar ones and a draw of the others.
SMILES,TEAD-YAP inh,MITF inh,GPR151 ag,FBW7 activator,GPR151 confirm,GPR119 counter
Cc1ccccc1N1C(=O)CC(Sc2ncccc2C(=O)O)C1=O (configuration not stated),8,14,-1,0,nt,nt
CC(Oc1cccc(Br)c1)C(=O)Nc1ccc2c(c1)OCO2 (configuration not stated),0,9,5.4*,0,0,0
Cc1nc2ccc(N/C=C3\C(=O)C(C)(C)Oc4ccc5ccc(=O)oc5c43)cc2s1,-10,2,5.8*,0,1,5
CCCCCOc1ccc(/C=C/C(=O)NCc2ccccc2)cc1OC,2,1,1,0,nt,nt
CN(c1ccccc1)S(=O)(=O)c1ccc(C(=O)OC2CCOC2=O)cc1 (configuration not stated),-5,3,11*,0,0,-3
COc1ccc(-c2oc3ncn4nc(-c5cccc6ccccc56)nc4c3c2-c2ccc(OC)cc2)cc1,4,-1,5.3*,0,0,11
CCOc1ccc(/C=C(\C#N)c2[nH]nc(N)c2C#N)cc1OC,-12,5,5.6*,0,0,-7
NC1=N/C(=N\c2nc(-c3ccccc3)cs2)c2ccccc21,-51,0,-1,0,nt,nt
CCC(C(=O)O)n1c(O)c(/C=C2\C=Nc3ccccc32)sc1=S (configuration not stated),3,13,9.1*,0,1,12
CCS(=O)(=O)n1nc(-c2ccccc2)nc1NCc1ccco1,-10,-8,12*,0,0,4
CCOC(=O)CN(c1ccccc1Cl)S(=O)(=O)c1ccc(F)cc1,7,-2,23*,0,0,5
O=[N+]([O-])c1ccccc1OCCCOc1ccccc1[N+](=O)[O-],-71,12,2,0,nt,nt
Cc1[nH]c(-c2ccc(F)cc2)cc1C(=O)N1CCOCC1,-12,-8,5.8*,0,0,0
Cc1cccc(NC(=O)NCC(c2ccc3c(c2)CCN3C)N2CCN(C)CC2)c1 (configuration not stated),-8,8,5.0*,0,0,14
CCCCCCc1c(C)c2ccc(OC(C)C(=O)OC)cc2oc1=O (configuration not stated),4,-6,5.7*,0,0,-10
O=C1CCCN1CCn1cnc2c(NCCN3CCOCC3)nc(-c3ccc(N4CCOCC4)nc3)nc21,-14,1,0,0,nt,nt
Cc1ccc(N2C(=O)C3CCCCC3C2=O)cc1F (configuration not stated),12,14,8.1*,0,0,2
COc1ccc(/C=N/NC(=O)C(=O)Nc2ccc(C)cc2)cc1,9,-9,-1,0,nt,nt
CCOC(=O)c1c(NC(=O)C(C)Sc2nnc(CNC(=O)c3ccc(OC)c(OC)c3)n2Cc2ccccc2)sc2c1CCC2 (configuration not stated),1,0,-1,0,nt,nt
O=C(CSCc1ccccn1)Nc1ccc2ccccc2c1,-40,-8,7.5*,0,0,9
O=C(COc1ccc(Cl)cc1Cl)OCc1ccco1,19,-7,6.5*,0,0,-1
NS(=O)(=O)c1ccc(N/N=C/c2ccccc2Br)c([N+](=O)[O-])c1,11,9,2,0,nt,nt
CC1=NN(c2cc(C)cc(C)c2)C(=O)C1,3,7,0,0,nt,nt
COc1ccc(/C=N/N2CCOCC2)cc1Cn1nnc2ccccc21,0,8,4,0,nt,nt
Cc1ccc(C(=O)NNC2=NCCC2)cc1,-6,-1,5.6*,0,0,6
SMILES,TEAD-YAP inh,MITF inh,GPR151 ag,FBW7 activator,GPR151 confirm,GPR119 counter
CCC(=O)N1CCN(c2ccc(NC(=O)Cc3ccccc3)cc2)CC1,-7,2,0,0,nt,nt
COc1ccc(C(C)=O)cc1CSc1nc(NCCc2ccccc2)c2ccccc2n1,-2,3,0,0,nt,nt
O=C(CSCCc1ccccn1)Nc1ccc(I)cc1,-25,-14,5.7*,0,0,4
Oc1ccc(CCNc2nc(Nc3ccc(C(F)(F)F)cc3)nc3c2ncn3-c2ccsc2)cc1,25,0,-1,0,nt,nt
Cc1c(Cl)ccc(OCCN2CCNCC2)c1C,-1,11,0,0,nt,nt
Cc1cc(N2C(=O)c3ccc(C(=O)N4CCCCC4C)cc3C2=O)no1 (configuration not stated),6,11,2,0,nt,nt
Cc1nc2c(c(=O)[nH]1)CN(C(=O)Cn1cnc3ccccc3c1=O)CC2,2,21,-1,1,nt,nt
O=C(NCc1nc(-c2ccccc2)no1)c1cc(Br)ccc1Cl,7,3,5.3*,0,1,1
COc1ccc(NC(=O)CN(c2cc([N+](=O)[O-])ccc2OC)S(C)(=O)=O)cc1Cl,-13,-9,-1,0,nt,nt
O=[N+]([O-])c1cccc(S(=O)(=O)N2CCN(Cc3cccc(F)c3)CC2)c1,6,10,-1,0,nt,nt
N#C/C(=C\c1cc(Cl)cc(Cl)c1OCc1ccc(Cl)cc1Cl)c1nn(CCO)c(N)c1C#N,5,1,-1,0,nt,nt
COc1ccc(C2C(C(=O)OCc3ccccc3)=C(C)NC3=C2C(=O)CCC3)c(OC)c1OC (configuration not stated),6,7,-1,0,nt,nt
CN1CCN(CC(=O)NCc2ccc(F)cc2)CC1,-5,21,1,0,nt,nt
Cc1ccccc1NC(=O)Cn1nc(C)n2cccc2c1=O,4,7,8.6*,0,-1,-12
COC(=O)c1ccc(C2OCCCO2)cc1,-23,-4,-1,0,nt,nt
COc1ccc(CCNc2nc(-c3ccc(OC)cc3)ncc2C)cc1,0,-3,0,0,nt,nt
CC(=O)OC(CCl)c1cccc([N+](=O)[O-])c1 (configuration not stated),-4,-1,0,1,nt,nt
Cc1oc2c(c1C(=O)O)C(=O)c1ccccc1C2=O,-6,0,1,0,nt,nt
COc1ccc(Cl)cc1NC(=O)Nc1ccc(Cl)cc1,1,11,0,1,nt,nt
OCCCNc1ncc(-c2ccc(Cl)cc2)cn1,-5,0,5.8*,0,-1,-1
O=C(NC1CC1)c1ccc(-c2nc3ncnc(NCc4nc5ccccc5[nH]4)c3[nH]2)cc1,-19,1,6.3*,0,0,-2
CCOC(=O)N1CCN(C(=O)Cn2cnc3ccccc32)CC1,7,0,1,0,nt,nt
O=C(/C=C/c1cccs1)NC(=S)Nc1cc([N+](=O)[O-])ccc1O,-12,34,5.4*,0,0,-7
CCOc1ccc(C2=C/C(=C/c3cccs3)C(=O)O2)cc1,1,4,5.8*,0,-1,12
COC(=O)c1c(NC(=O)c2ccc3c(c2)OCO3)sc(C(=O)N2CCCCC2)c1C,0,3,7.5*,0,1,8
